This is a sample that favours compounds with a hit; in the whole collection about 1.5% have one here.
gsp ag: gsp mutant agonism. gsp mutant cells, cAMP HTRF, 30 min. Potency, µM (top dose mostly 76.9 µM), for the others: top-dose activation (cAMP increase), actives largely listed as activators. hit rate 0.13% among 340,000. AID 624287; active means well fitted activation curve with a large enough effect; inconclusive means small, poorly fitted or top-dose-only effect, or another doubt; inactive means no such curve, though single readings can be large or run the other way; cell line not stated here;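 further: phosphodiesterase inhibitor Ro 20-1724 added with compounds to block cAMP breakdown; potency means the concentration at half of the fitted maximal effect; nearly all actives have a fitted effect of over 60% in size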
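Cells stably selected in G418 were plated at 2000/well, grown 16-24 hr, then given compounds in DMSO with the PDE inhibitor […] (300 uM solution added) for 30 min at 37C; cAMP was read by HTRF.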
IL2 activator: activators of IL-2 | AID 652025 | activation, % (series mostly up to about 46 µM) | hit rate 0.065% among 360,000 | IL-2 activation reporter assay, cell-based qHTS; stimulated with anti-CD3/CD4/CD28 beads; in transgenic mouse T cells; in the data active means activation above about 50%; inconclusive means mostly about 30% to 49%; further: 0% is about no effect
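EGFP and DsRed fluorescence is measured by plate cytometry in unstimulated transgenic mouse T cells exposed to compound for 60 minutes, then stimulated 18 hours at 37 degrees C with anti-CD3/anti-CD4 beads plus anti-CD28.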
BRCA1 expr act: increases BRCA1 expression; MCF7-BRCA1-FFLuc reporter, luminescence, 48 h; response scale: scaled: vehicle 0%, 10 µM genistein 100%; Potency, µM (doses to about 46.1 µM), for inactives: at the top dose activation, hits mostly activators; hit rate 1.1% among 380,000; further: potency means the concentration at half of the fitted maximal effect; nearly all actives have a fitted effect of over 80% in size
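Luminescence from a BRCA1-driven firefly luciferase in MCF7 cells was the read-out, taken 15 min after substrate addition following 48 h compound exposure at 37 °C. Data were normalized to a 10 microM genistein control and DMSO vehicle.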
gsp antagonist: antagonists of gsp mutant (McCune-Albright syndrome); gsp-mutant cells, cAMP HTRF, 30 min; Potency, µM (doses to about 76.9 µM), without a hit: at the highest dose activity change, negative = inhibition, hits mostly inhibitors; hit rate 0.4% among 340,000; calls by dose curve; cell line not stated here;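 further: intracellular cAMP measured with PDE inhibitor Ro 20-1724 present during compound exposure; potency means the concentration at half of the fitted maximal effect; on the % scale 0 is the no-effect control and ±100 the full control effect; nearly all actives have a fitted effect of over 65% in size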
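HTRF cAMP read-out (cAMP-d2 plus anti-cAMP antibody-K in lysis buffer, 30 min RT). Before lysis, cells are exposed to compounds with […] for 30 min at 37C in DPBS containing Ca/Mg, BSA and Tween 20.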
mIDH1 inhibitor: human IDH1 R132H inhibition; O75874; IDH1-R132H enzyme, NADPH consumption, diaphorase/resazurin fluorescence; Potency, µM (titrated, usually from 76.6 µM), for the others: at the highest dose activity change, negative = inhibition, actives largely listed as inhibitors; hit rate 0.093% among 390,000; AID 602179; further: potency means the concentration at half of the fitted maximal effect; on the % scale 0 is the no-effect control and ±100 the full control effect; nearly all actives have a fitted effect of over 65% in size
Target sequence (O75874 whole entry R132H, stated change not applied): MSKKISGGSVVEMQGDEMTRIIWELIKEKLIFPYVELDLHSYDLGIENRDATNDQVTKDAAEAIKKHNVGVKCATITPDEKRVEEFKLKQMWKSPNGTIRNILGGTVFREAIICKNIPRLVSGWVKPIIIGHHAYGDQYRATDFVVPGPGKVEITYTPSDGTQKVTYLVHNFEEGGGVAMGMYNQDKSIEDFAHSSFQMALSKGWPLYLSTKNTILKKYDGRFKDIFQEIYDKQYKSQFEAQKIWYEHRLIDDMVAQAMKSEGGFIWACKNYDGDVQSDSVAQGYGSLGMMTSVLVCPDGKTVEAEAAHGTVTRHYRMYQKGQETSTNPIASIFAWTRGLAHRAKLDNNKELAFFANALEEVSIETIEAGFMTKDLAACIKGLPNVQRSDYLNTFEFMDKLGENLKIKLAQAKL
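IDH1-R132H (0.5 ug/mL dispensed) in pH 7.5 Tris buffer was preincubated 30 min with compound, then given a substrate mix of 0.016 mM NADPH and 2 mM alpha-KG for 80 min at room temperature; remaining NADPH was read by diaphorase/resazurin fluorescence.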
An asterisk follows results filed as active; u = inconclusive; x = no result shown; [ ] = another dose, or the depositor's remark. Unless noted, the call rests on the fitted dose curve; in most records, active means well fitted curve in the direction sought with a large enough effect; inconclusive means small, poorly fitted or top-dose-only effect, or another doubt; inactive means no such curve, though single readings can be large; an effect the other way counts as inactive or inconclusive.

SMILES	gsp ag	IL2 activator	BRCA1 expr act	gsp antagonist	mIDH1 inhibitor
CN1C(=O)/C(=C/c2ccccc2F)Sc2ccc(C(=O)N3CCCC3)cc21	5.3%	-3.3	1.6%	28.2µM*	-14.7%
COc1ccc(/C=N\NC(=O)C2=NNC(=O)C2C)cc1 (configuration not stated)	u	-1.6	2.82µM*	7.0%	11.2%
CCOC(=O)C1CCN(C(=O)CSc2n[nH]c(-c3ccccc3Cl)n2)CC1	x	x	x	x	26.7%
CCCOc1ccc(-c2nc(=S)[nH][nH]2)cc1	14.5%	1.2	3.55µM*	0.4%	6.9%
COc1ccc(-c2coc3cc(O)ccc3c2=O)cc1	x	0.4	u	-10.0%	-2.0%
Cc1ccc(OCC(=O)NC(=S)Nc2ccc3c4c(cccc24)CC3)cc1	45.9%[15.4 µM]	-4.5	-1.4%	2.8%	3.4%
O=C(Nc1ccc(O)cc1C(=O)O)c1ccc2c(c1)C(=O)N(Cc1ccco1)C2=O	-13.4%	1.9	-1.9%	31.6µM*	4.0%
Cc1ccc(-c2cc3onc(-c4ccccc4)c3c(=O)n2C)cc1	x	-0.7	u	9.4%	26.6%
CCC(=O)CCC(=O)c1ccc2ccccc2c1	-12.4%[15.4 µM]	1.1	7.08µM*	-3.2%	10.7%
CCOC(=O)N1CCN(C(=O)CSCc2ccccc2)CC1	4.5%	2.1	11.2µM*	10.7%	4.1%
CCc1nnc(NC(=O)c2nc(S(=O)(=O)Cc3ccccc3)ncc2Cl)s1	5.9%[15.4 µM]	-5.9	0.0%	u	2.6%
O=C(Nc1ccc(S(=O)(=O)N2CCOCC2)cc1)c1cccnc1	-2.4%[15.4 µM]	2.8	-6.6%	4.0%	4.5%
Cc1cccc(Cc2nnc(CCC(=O)N(C)CCc3ccccc3)o2)c1	-24.1%	-4.3	3.55µM*	0.4%	11.3%
O=C(OCCF)N1CCN(/[N+]([O-])=N/Oc2ccc([N+](=O)[O-])cc2[N+](=O)[O-])CC1	x	x	-71.3%	x	x
COC(=O)c1ccc(-c2ccc(Cl)cc2)nc1C	9.5%	-0.2	2µM*	-8.3%	3.5%
O=S(=O)(c1ccc2c(c1)OCCO2)N1CCN(c2nc(-c3cccs3)nc3ccccc23)CC1	x	x	7.1%	x	x
O=C(CNS(=O)(=O)c1ccccc1)N1CCc2ccccc2C1	3.3%[15.4 µM]	0.0	11.2µM*	0.4%	-4.9%
c1ccc(COc2ccc(-c3csnn3)cc2)cc1	12.8%	-0.6	5.62µM*	5.2%	0.9%
COc1ccc(CCCc2nnc(SCC(=O)Nc3cccc(C)c3)o2)cc1C	x	x	x	x	2.3%
Cc1cccc(C(=O)NCC(=O)OCC(=O)c2ccc3ccccc3c2)c1	x	x	11.8%	x	x
Cc1csc(Nc2nc(N)c(C(=O)Nc3ccccc3)o2)n1	-19.5%	-3.8	7.94µM*	-9.8%	9.4%
O=C(Nc1ccc(Cl)cc1)Nc1cccc2nsnc12	5.3%	-2.1	-11.1%	39.8µM*	8.7%
Cc1ccc(C)c(N2CCN(C(=O)C3CCN(c4nc(C)cc(C)n4)CC3)CC2)c1	-36.3%	-2.2	-43.6%	35.5µM*	3.3%
COc1ccc(C(=O)N/N=C(\N)c2cc3ccccc3oc2=O)cc1	24.7%	-0.5	-0.1%	6.5%	7.7%
O=C(NNc1c2ccccc2nc2ccccc12)c1cccc(O)c1	26.7%	-0.8	28.9%	-10.9%	1.2%
SMILES	gsp ag	IL2 activator	BRCA1 expr act	gsp antagonist	mIDH1 inhibitor
COc1ccc(Nc2cc(C)c3c(O)cccc3n2)cc1	u	-3.4	u	-1.8%	22.8%
COc1cc2cc(CN(CCCN3CCOCC3)Cc3nnnn3Cc3ccccc3)c(=O)[nH]c2cc1OC	3.7%[15.4 µM]	0.2	-17.7%	8.91µM*	2.2%
Cc1c(/C=N/NC(=O)c2ccc(O)cc2)c2ccccn2c1C(=O)c1ccc(F)cc1	-3.5%	-0.6	-61.0%	u	-0.1%
O=C(c1cc(COc2cccc3cnccc23)on1)N1CCCC(CCCO)C1 (configuration not stated)	10.9%	-4.7	-4.2%	35.5µM*	5.0%
CCOC(=O)c1cnn2c(C)cc(-c3ccc(F)cc3)nc12	0.0%	0.6	2.82µM*	-6.3%	-2.4%
Cc1ccc(C(=O)CC(=O)c2ccccc2C)c(O)c1	6.5%[15.4 µM]	-4.8	-29.0%	13.7%	3.1%
Cn1cc(CNC(=O)c2ccc3nc(Cc4ccccc4F)oc3c2)cn1	4.8%	-4.0	101.6%	1.3%	5.3%
COCCC1CCCCN1C(=O)c1ccc2nc(Cc3ccccc3F)oc2c1 (configuration not stated)	-50.6%	-4.4	7.94µM*	-18.0%	3.2%
COc1ccc2nc(N)sc2c1	-17.5%	-1.5	68.0%	6.0%	1.5%
CCCOc1cccc(C2C(C(=O)c3ccc(C)o3)=C(O)C(=O)N2CCN2CCOCC2)c1 (configuration not stated)	31.6µM*	-3.9	-12.8%	19.2%	-6.6%
CCOC(=O)c1c(C)[nH]c(C(=O)COC(=O)/C=C/c2ccc3c(c2)OCO3)c1C	1.2%[15.4 µM]	-4.3	-43.7%	6.6%	2.1%
C=CCSc1n[nH]c(-c2ccc(OCCCC)cc2)n1	0.4%	-0.3	7.94µM*	-24.6%	10.3%
COc1ccc(CNC(=O)C(C)OC(=O)c2cccc(N(C)C)c2)cc1 (configuration not stated)	-3.2%	0.6	-4.8%	1.8%	7.2%
CC(CN1CCOCC1)OC(=O)c1ccc2c(c1)OCCO2 (configuration not stated)	20.5%	1.5	7.94µM*	-3.6%	0.0%
O=C(COC(=O)/C=C/c1ccccc1[N+](=O)[O-])Nc1ccc2[nH]c(=O)[nH]c2c1	12.2%	0.1	-12.9%	-2.3%	-2.0%
CC(CCc1ccccc1)NC(=O)C1CCN(c2nnc(-n3cccc3)s2)CC1 (configuration not stated)	12.6µM*	0.9	3.1%	-2.4%	10.8%
Cn1c(C(=O)NCc2cccs2)cc2oc3ccccc3c21	17.7%	-1.1	12.6µM*	-19.8%	-0.8%
CCOC(=O)CNC(=O)c1cc2c(=O)n(CC)c3ccccc3c2s1	x	x	1.8%	x	2.0%
CSc1ncc(Cl)c(C(=O)Nc2nnc(SC/C=C/c3ccccc3)s2)n1	u	-0.8	-7.6%	35.5µM*	-3.3%
O=C(CCN1C(=O)/C(=C/c2ccccc2F)SC1=S)Nc1cccnc1	-2.0%	-3.2	-10.7%	u	11.1%
Cc1ccc(C2=NN(S(C)(=O)=O)C(c3ccc4c(c3)OCO4)C2)cc1 (configuration not stated)	-5.5%	-0.4	u	-19.6%	3.8%
CC1=C(C)CS(=O)N(S(=O)(=O)c2ccccc2)C1 (configuration not stated)	17.5%	-1.4	1.1%	18.0%	-12.6%
CC1(C)OC(=O)C2(Cc3cc([N+](=O)[O-])ccc3N3CCCCC32)C(=O)O1 (configuration not stated)	x	x	16.5%	x	x
COc1ccccc1C(=O)Nc1cccc(C(=O)OCc2cc(=O)n3c4c(sc3n2)CCCC4)c1	x	x	x	x	-12.3%
CCN1CCN(c2ccc(S(=O)(=O)N3CCOCC3)cc2NC(=O)c2cccc([N+](=O)[O-])c2)CC1	25.1µM*	2.4	-30.9%	9.1%	2.6%
CCOC(=O)C(CC)Sc1ccc2nnc(CCNS(=O)(=O)c3ccc(C)cc3)n2n1 (configuration not stated)	x	x	x	x	14.2%
O=C(COC(=O)c1n[nH]c2ccccc12)Nc1ccccc1	-4.6%[15.4 µM]	0.3	0.0%	x	1.8%

Screening data deposited in PubChem by National Center for Advancing Translational Sciences (NCATS).
